Source: the supplement of paper PMC13380429

How the values were obtained:
[1] = test system: Vero E6 infected with SARS-CoV-2; assay: morphology score (similarity to uninfected cells); higher = more like uninfected cells; details: 24 h
[2] = test system: Vero E6 infected with SARS-CoV-2; assay: SARS-CoV-2 infection rate relative to infected DMSO; higher = more infection, active = 60 or less; details: 24 h

Row | SMILES | morphology score [1] | SARS-CoV-2 infection rate [2]
1 | C[C@@H]1CN(Cc2ncccn2)C[C@H]1c1nc2c(cnn2C2CCOCC2)c(=O)[nH]1 (10 µM) | 0.11 | 108% (inactive)
2 | Cc1cc(C)c(S(=O)(=O)Nc2ccccc2C(F)(F)F)c(C)c1 (10 µM) | -0.0872 | 113% (inactive)
3 | Nc1ncnc2c1ncn2[C@@H]1O[C@H](COP(=O)(O)O)[C@@H](O)[C@H]1O [adenosine-phosphate] (10 µM) | -0.114 | 113% (inactive)
4 | CCn1c(O)nnc1-c1ccc(Cl)cc1 [5-(4chlorophenyl)-4-ethyl-2,4-dihydro-3H-1,2,4-triazol-3-one] (0.833333 µM) | 0.0166 | 110% (inactive)
5 | N#CC(=C(/N)Sc1ccccc1N)/C(C#N)=C(/N)Sc1ccccc1N (10 µM) | -0.197 | 113% (inactive)
6 | Oc1ccc([C@@H]2Oc3ccc(O)cc3[C@@H]3CCC[C@@H]32)cc1 [erteberel] (10 µM) | 0.0963 | 113% (inactive)
7 | Nc1nc(Cl)nc2c1ncn2[C@@H]1O[C@H](CO)[C@@H](O)[C@@H]1F [clofarabine] (0.833333 µM) | 0.11 | 94.5% (inactive)
8 | Cc1ccc(/N=C/N(C)/C=N/c2ccc(C)cc2C)c(C)c1 [amitraz] (10 µM) | 0.147 | 106% (inactive)
9 | C[S+](C)CC[C@H](N)C(=O)O [cabagin] (10 µM) | 0.00749 | 109% (inactive)
10 | N[C@@H]1CCCCN(c2c(F)cc3c(=O)c(C(=O)O)cn(C4CC4)c3c2Cl)C1 [besifloxacin] (10 µM) | 0.165 | 110% (inactive)
11 | CCOC(=O)[C@H](CCc1ccccc1)N[C@@H](C)C(=O)N1CCC[C@H]1C(=O)O [enalapril] (10 µM) | 0.198 | 96.5% (inactive)
12 | C[C@H](N)[C@H](O)c1cccc(O)c1 [metaraminol] (10 µM) | -0.0578 | 104% (inactive)
13 | CCCCCCCCCCCCC[N+](C)(C)Cc1ccccc1 [benzalkonium] (10 µM) | 0.0369 | 105% (inactive)
14 | CC[C@@H](Nc1c(Nc2cccc(C(=O)N(C)C)c2O)c(=O)c1=O)c1ccc(C)o1 [navarixin] (10 µM) | -0.0629 | 110% (inactive)
15 | CC(C)N1CCN(c2ccc(OCC3COC(Cn4cncn4)(c4ccc(Cl)cc4Cl)O3)cc2)CC1 (stereo unspecified) [terconazole] (0.833333 µM) | -0.0821 | 106% (inactive)
16 | CC[C@H]1OC(=O)C[C@@H](O)[C@H](C)[C@@H](O[C@@H]2O[C@H](C)C[C@H](N(C)C)[C@H]2O)[C@@H](CC=O)C[C@@H](C)C(=O)/C=C/[C@]2(C)O[C@H]2[C@@H]1C [rosamicin] (10 µM) | 0.129 | 96% (inactive)
17 | O=C(COc1ccc(Cl)cc1)N1CCN(Cc2ccc3c(c2)OCO3)CC1 [fipexide] (10 µM) | -0.165 | 112% (inactive)
18 | Brc1c(Br)c(Br)c2[nH]nnc2c1Br [4,5,6,7-tetrabromobenzotriazole] (10 µM) | -0.0654 | 106% (inactive)
19 | CC[N+](CC)(CC)CCOc1ccc(/C=C/c2ccccc2)cc1 (10 µM) | -0.141 | 105% (inactive)
20 | COc1ccccc1NC(=O)OCC1CCN(C(=O)OC(C)(C)C)CC1 (10 µM) | 0.0728 | 97% (inactive)
21 | CC[C@@H](C)N(C)C(=O)c1cc2ccccc2c(-c2ccccc2Cl)n1 (10 µM) | -0.122 | 111% (inactive)
22 | C[C@@H]1CCC[C@H](C)N1NC(=O)c1ccc(Cl)c(S(N)(=O)=O)c1 [clopamide] (10 µM) | -0.0797 | 103% (inactive)
23 | Cc1cc2c(C(C)C)c(O)c(O)c(C=O)c2c(O)c1-c1c(C)cc2c(C(C)C)c(O)c(O)c(C=O)c2c1O [gossypol] (0.833333 µM) | -0.0839 | 104% (inactive)
24 | O=C1CN=C(c2cccc(Br)c2)c2oc3ccccc3c2N1 (10 µM) | 0.0252 | 95.5% (inactive)
25 | CNC(=O)ON(C(C)=O)C(=O)NC [caracemide] (10 µM) | 0.0974 | 104% (inactive)
26 | COc1ccnc2[nH]cc(C(=O)C(=O)N3CCN(C(=O)c4ccccc4)C[C@H]3C)c12 (10 µM) | -0.0708 | 99% (inactive)
27 | CC(C)c1cc(-c2ccc(F)c3ccccc23)nc(N)n1 (10 µM) | 0.153 | 108% (inactive)
28 | C=CC(=O)N1CCN(C(=O)CNc2cc(I)c(Cl)cc2O)CC1 [K-Ras(G12C)-inhibitor-12] (10 µM) | -0.138 | 111% (inactive)
